# From PubChem
# mHTT CaM bind: mutant huntingtin-calmodulin interaction inhibitors – biochemical, AlphaScreen, primary screen; P42858; AlphaScreen His-mHTT/GST-CaM binding, luminescence; inhibition, % at 15 µM; actives 3.6% (n = 190,000); AID 1671202, 2021;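 note: 0% = both proteins with DMSO and 100% = one protein alone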
# Pf apPOL block: Pf-apPOL inhibitors, biochemical, fluorescence | Plasmodium falciparum apicoplast DNA polymerase (apPOL) | Recombinant Pf-apPOL, molecular beacon fluorescence, 1.5 h | inhibition, % at 10 µM | actives 0.25% (n = 210,000) | AID 1794808, 2022
# Active calls of the source: *; i = inactive; . = not tested or not shown. Shown are actives, neighbours in structure and some others; about 3.6% of the full set was active somewhere. Cut-off read from the data, not from the text of the source: active = inhibition above about 50%; inactive = the rest.
SMILES,mHTT CaM bind,Pf apPOL block
CCOc1ccc(C2CC(=O)C3=C(C2)Nc2ccccc2NC3c2cccc(OC)c2)cc1OC (stereo not drawn),28.0,6.5
O=C1c2[nH]nc(-c3ccc(Cl)cc3)c2C(c2ccc([N+](=O)[O-])cc2)N1c1ccccn1 (stereo not drawn),89.0*,-0.9
COc1ccccc1/C=C/C1=NC(=C/c2ccccc2[N+](=O)[O-])/C(=O)O1,6.0,5.7
Cc1cccn2c(=O)c3cc(C(=O)NC(C)c4ccccc4)c(=N)n(C4CCCCC4)c3nc12 (stereo not drawn),54.0*,-0.1
CCN(C)C(=O)c1cc(N2CCN(c3ccc(OC)cc3)CC2)nc2ccccc12,7.7,0.9
CCOC(=O)N1CCc2c(sc(N)c2C(=O)Nc2cc(OC)ccc2OC)C1,53.6*,-8.5
CC(C)(C)c1cc(O)c(C(C)(C)C)cc1O,12.4,48.6
Cc1nn2c(C(F)(F)F)cc(-c3ccc(Br)cc3)nc2c1C#N,2.0,-6.0
N#CCC(=O)c1ccc(Cl)cc1,13.5,1.2
CC(=O)Nc1ccc(NC(=O)c2cc3c(n2C)CCN(Cc2ccc(C)cc2)C3)cc1,35.3,-0.6
COc1cccc(C2CC(c3ccc(Cl)cc3Cl)Nc3nc(N)nn32)c1 (stereo not drawn),51.7*,2.4
Cc1cc(C)cc(Nc2nnc(-c3cc4c(CO)cnc(C)c4oc3=O)s2)c1,4.0,-9.6
CC(=O)N(Cc1ccc2c(c1)OCO2)Cc1cc(-c2ccc(C)cc2C)on1,61.2*,-3.2
O=C(Nc1ccccc1I)c1ccc(NC(=O)c2ccco2)cc1,12.0,15.2
CCOc1ccccc1NC(=O)/C=C/c1ccc2c(c1)OCO2,-2.0,-0.3
COc1ccc(N/C(C)=C/C(=O)c2ccccc2)c(OC)c1,50.9*,-0.9
COc1ccc(Nc2nc(Cl)nc(NC(C)C)n2)cc1,6.0,-3.4
CCOc1ccc2c(c1)OC(=Cc1cccc(O)c1)C2=O,28.9,-11.0
COCCN1C(=O)Cc2ccccc2C1C(=O)N1CCN(c2cccc(Cl)c2)CC1 (stereo not drawn),67.1*,-4.3
Cc1ccc(S(=O)(=O)N2CCCC(C)(C(=O)NCc3ccc(F)cc3)C2)cc1C (stereo not drawn),89.1*,-0.9
CCC1CN(C(=O)NCc2ccc(F)cc2)c2ccccc2O1 (stereo not drawn),-17.8,-2.1
COc1ccc(-c2cc(C(F)(F)F)n3ncc(C(=O)Nc4cc(Cl)ccc4O)c3n2)cc1,11.0,2.1
O=c1c2ccccc2nc(SCc2c(F)cccc2Cl)n1CC1CC1,.,-3.1
Cc1ccc(C)c(NC(=O)C2CC(=O)N(CCc3c[nH]c4ccc(F)cc34)C2)c1 (stereo not drawn),22.2,0.3
O=C(COc1ccc(Cl)cc1)NCCN1CCN(c2ccccc2)CC1,-6.4,-18.9
SMILES,mHTT CaM bind,Pf apPOL block
COc1ccc(C2Oc3c(ccc4cc(OC)c(OC)cc34)-c3cc(OC)c(OC)cc32)cc1 (stereo not drawn),10.6,.
O=C1C(=O)N(Cc2ccccc2Cl)c2ccc(Br)cc21,86.0*,-2.2
CN1CCc2cc(C(CNS(=O)(=O)c3ccc(Cl)s3)N3CCOCC3)ccc21 (stereo not drawn),98.6*,-12.3
Cc1cc(Cl)ccc1N=Cc1nc(-c2ccccc2)oc1O,4.0,-2.6
O=C(NC=Nc1cc([N+](=O)[O-])c(-c2ccncc2)n1-c1ccccc1)c1cccc(O)c1,64.0*,3.9
O=C(C1CC1)N1CCCC1c1nc2cc(-c3ccc(F)cc3F)ccc2o1 (stereo not drawn),47.8,-4.8
COc1cccc(CNC(=O)c2cc3c(n2C)CCN(Cc2cccc(OC)c2)C3)c1,59.2*,-4.3
CC1CC(C)CN(c2nccn3c(=O)n(CC(=O)NCc4ccccc4Cl)nc23)C1 (stereo not drawn),9.0,-4.8
COc1cccc(NC2=C(N3CCOCC3)C(=O)c3ccccc3C2=O)c1,37.5,14.2
COCCN1C(=O)c2ccccc2C(C(=O)Nc2cc(C)ccn2)C1c1cn(C)c2ccccc12 (stereo not drawn),54.0*,-3.0
CCOCCCNC(=O)c1c[nH]c2ccc(S(=O)(=O)N(C)c3ccc(C)c(C)c3)cc2c1=O,23.0,-20.2
O=C1CC(c2ccccc2F)c2c(n[nH]c2-c2ccccc2)N1 (stereo not drawn),7.2,3.7
COc1ccc(NC(=O)c2cnn3c2NC(c2ccc(C)cc2)CC3C(F)(F)F)cc1Cl (stereo not drawn),35.0,0.1
C(=N/n1cnnc1)/c1c[nH]c2ccccc12,i,.
N#CC(=Cc1c(Cl)cccc1Cl)S(=O)(=O)c1ccc(Cl)cc1,.,-4.7
CCOc1ccccc1NC(=O)c1c[nH]c(=O)n(-c2ccc(F)cc2)c1=O,72.4*,-13.2
O=C1CC(c2cccc([N+](=O)[O-])c2)CC2=C1C(c1ccc(Cl)cc1)Nc1ccccc1N2 (stereo not drawn),58.0*,12.4
CN(C(=O)CNC(=O)CN1C(=O)c2ccccc2C1=O)c1ccc(Br)cc1,8.6,-10.6
C=CCn1c(=O)/c(=C2\Sc3ccccc3N2C)s/c1=C1\C(=O)N(C2CCCCC2)N=C1C,0.0,0.6
CCOc1ccc(/C=C(\C#N)c2nc3ccc(C)cc3[nH]2)cc1,19.1,0.4
